The list is not random: actives were taken first. Their share in the collection is about 4.2%.
ssDAF12 agonist = S. stercoralis DAF-12 nuclear receptor activators, primary screen, cell-based, luminescence, HEK293, GRIP1 co-expression, lit1-tk-luc; HEK293 ssDAF-12/GRIP1 lit1-tk-luc reporter; % of 3 µM dafachronic acid response; Nuclear hormone receptor DAF-12 (Strongyloides stercoralis); 370,000 compounds, 1% hits; activation, % at 6.8 µM;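 active means activation above the mean over all tested compounds plus 3 SD, cut at about 0.9% in these data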;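 further: 0% = DMSO-only wells and 100% = 3 µM delta7-dafachronic acid wells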
DAX1 StAR inh = DAX1 (NR0B1) inhibitors on StAR promoter, primary screen, cell-based, luminescence, SF-1 (NR5A1), full-length DAX-1; HEK293T StAR-luciferase reporter, SF-1/DAX-1 repression relief; inhibition, % at 6.8 µM; 370,000 compounds, 1.1% hits;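 active means inhibition above the mean over all tested compounds plus 3 SD, cut at about 3.6% in these data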;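 further: 0% = DAX-1 cells with DMSO and 100% = cells lacking DAX-1 with DMSO; higher inhibition means more luminescence from relief of DAX-1 repression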
hcDAF12 agonist = H. contortus DAF-12 nuclear receptor activators, primary screen, cell-based, luminescence, HEK293, lit1-tk-luc reporter. HEK293 hcDAF-12 lit1-tk-luc reporter; 0% DMSO, 100% Δ7-dafachronic acid. activation, % at 6.8 µM. 370,000 compounds, 1.4% hits;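 active means activation above the mean of all tested compounds plus 3 SD, cut at about 5.5% in these data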;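 further: 100% = response to 3 µM Δ7-dafachronic acid high control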
SMARCA2 act = SMARCA2 (BRM) function activators, primary screen, cell-based, luminescence, high throughput; MG213 cells, MMTV-luciferase reporter, dexamethasone, overnight; activation, % at 9.1 µM; 370,000 compounds, 1% hits; AID 652017, 2013; in the data active means activation above about 7.8%;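 further: 0% = vehicle wells and 100% = reference activator wells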
hgDAF-12 ag = H. glycines DAF-12 receptor agonists, primary screen, cell-based, luminescence, HEK293, GAL4 fusion, UAS-luciferase | Nuclear hormone receptor DAF-12 (Heterodera glycines), GAL4 fusion | HEK293 GAL4-hgDAF12 UAS-luciferase reporter, agonist luminescence; normalized to butyrate control | activation, % at 6.8 µM | 370,000 compounds, 1.8% hits | AID 687014, 2013;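 active means activation above a cutoff set at the mean of all screened compounds plus 3 SD, cut at about 10% in these data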;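 further: 0% = DMSO wells and 100% = sodium butyrate wells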
DAX1 inh confirm = DAX1 (NR0B1) inhibitors relieving SF-1 repression, confirmation, cell-based, luminescence, HEK293T, full-length DAX-1, SF-1 activated StAR promoter | inhibition, % at 6.8 µM | 2,400 compounds, 87% hits | HEK293T StAR-promoter luciferase reporter, SF-1/DAX-1 repression | shares compounds with DAX1 StAR inh;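 active means inhibition above the average of every tested compound plus 3 SD, cut at about 3.8% in these data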;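 further: 0% = DAX-1 cells with DMSO and 100% = no DAX-1 control cells with DMSO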
Target sequence (P51843 whole entry, looked up): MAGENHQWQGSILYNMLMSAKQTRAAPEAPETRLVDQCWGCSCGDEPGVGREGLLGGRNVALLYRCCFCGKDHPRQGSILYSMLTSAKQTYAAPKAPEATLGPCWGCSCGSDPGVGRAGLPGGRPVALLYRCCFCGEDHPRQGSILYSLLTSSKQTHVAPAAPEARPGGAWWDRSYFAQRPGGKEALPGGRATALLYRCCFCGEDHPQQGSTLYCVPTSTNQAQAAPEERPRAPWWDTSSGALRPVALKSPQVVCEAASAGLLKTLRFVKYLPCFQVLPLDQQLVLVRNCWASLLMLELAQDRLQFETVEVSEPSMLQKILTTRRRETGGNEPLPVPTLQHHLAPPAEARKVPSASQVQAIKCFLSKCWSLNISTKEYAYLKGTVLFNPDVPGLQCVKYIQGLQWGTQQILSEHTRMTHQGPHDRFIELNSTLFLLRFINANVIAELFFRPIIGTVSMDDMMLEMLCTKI
SF1 AF2mut Luc = StAR reporter signal changes without DAX1, counter-screen for DAX1 inhibitor project, cell-based, luminescence, AF-2 mutant SF-1, transactivation; shares compounds with DAX1 StAR inh; HEK293 StAR-luciferase, SF-1 AF2 mutant; inhibition, % at 6.8 µM; 2,400 compounds, 78% hits; AID 652136, 2013;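 active means inhibition above the mean of all tested compounds plus 3 SD, cut at about 3% in these data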;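 further: 0% = DAX-1 transfected cells with DMSO and 100% = cells without DAX-1 with DMSO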
An asterisk follows results filed as active; / = no result shown.

SMILES	ssDAF12 agonist	DAX1 StAR inh	hcDAF12 agonist	SMARCA2 act	hgDAF-12 ag	DAX1 inh confirm	SF1 AF2mut Luc
COc1ccc2c(c1)Sc1ccc(Cl)cc1N2	-1	/	0	/	2	/	/
Cn1cnc2cc(NC(=O)c3cccs3)ccc21	-1	4.6*	4	-1	7	3.8*	3.7*
Cc1ccc(CONC(=O)c2ccc(C)cc2)cc1	1	5.9*	1	2	9	5.9*	3.5*
CC(C)(C)c1ccc(C(=O)/C=C2\NC(=O)CS2)cc1	0	5.2*	6.1*	-2	12*	18*	9.2*
Cc1ccc(C(=O)OCC(=O)N2CCNC2=O)c(C)c1	-1	6.9*	4	7	9	7.1*	5.9*
O=C(Nc1nnc(C2CC2)s1)c1cncc(Br)c1	-1	4.8*	1	3	7	5.9*	3.9*
Cc1cccc(C)c1N1C(=O)c2ccccc2NC(=O)C1C(=O)NCCc1ccccc1F (stereo unspecified)	-1	4.7*	0	-1	1	2	0
Cc1ccc(NCCC(=O)c2ccc(Cl)cc2)cc1C	0	-1	1	0	1	/	/
CC(=O)c1c(C)[nH]c(C(=O)Nc2ccccn2)c1C	0	7.5*	2	3	8	9.1*	6.3*
CNc1cncc(-c2cccc(O)c2)n1	-1	1	0	-1	5	/	/
COc1ccc(/C=C/c2cc(O)cc(O[C@@H]3O[C@H](CO)[C@@H](O)[C@H](O)[C@H]3O)c2)cc1O	0	5.2*	4	-2	10	13*	7.4*
O=[N+]([O-])c1ccc(Cl)c(S(=O)(=O)Nc2cccc(-c3ccc(N4CCOCC4)nn3)c2)c1	-1	5.5*	2	2	6	9.5*	4.5*
Cc1cc(C)cc(NC(=O)c2cc3c(=O)n4ccccc4nc3s2)c1	-1	0	-2	-3	1	/	/
COC(=O)c1ccc2nc(-c3ccc(Cl)cc3)c(Cc3ccccc3)n2c1	-1	0	-1	-6	-2	/	/
N/C(CS(=O)(=O)c1ccccc1)=N\OC(=O)c1ccc(F)cc1	0	5.9*	1	3	6	3.8*	3.2*
O=C(COc1ccc2ccccc2c1Br)Nc1cccnc1	-1	5.1*	-1	4	2	4.2*	2
C/C(=N\NC(=O)c1ccc2c(c1)OCCO2)c1ccccc1	0	0	-1	6	8	/	/
COCC(=O)N(C[C@H]1[C@H](c2ccccc2)[C@@H](CO)N1C(=O)NC(C)C)C(C)C	0	0	-2	-2	3	/	/
Cc1ccc(-c2nc3c4ccccc4ccn3c2Cc2cccc(Cl)c2)cc1	1	-1	2	-2	7	/	/
Nc1nc2ccccc2n1S(=O)(=O)c1ccccc1	-1	4.8*	-1	-5	-1	2	1
CC(=O)c1ccc(NC(=O)c2cnn3ccccc23)cc1	-1	5.8*	4	2	5	5.3*	2
CCC1CCCCN1C(=O)CSc1nnc(-c2ccc3c(c2)OCCO3)o1 (stereo unspecified)	-1	0	-2	1	-1	/	/
CCc1c(-c2ccccc2)ncn1CCc1ccccc1OC	-2	-1	-4	-1	1	/	/
CCC(C)N(c1nc(C)nc2c1nnn2Cc1ccccc1)C(C)CC (stereo unspecified)	-2	1	1	0	0	/	/

Compound activity: PubChem, The Scripps Research Institute Molecular Screening Center
